DT40 TDP1 no CPT: qHTS for Inhibitors of human tyrosyl-DNA phosphodiesterase 1 (TDP1): qHTS in cells in absence of CPT | 420,000 tested, 15% active | AID 686978, 2013 | DT40 Tdp1-/- hTDP1 cells, no CPT, ATP luminescence, 48 h | Potency, µM (highest dose often 46.2 µM), for the others: at the highest dose activity change, negative = growth inhibition, usual class: inhibitors; further: potency means the concentration at half of the fitted maximal effect; nearly all actives have a fitted effect of over 55% in size
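Camptothecin absent (DMSO only). Human TDP1-complemented DT40 knockout cells, 400 cells/well, 37 °C for minimum 48 hr; ATP measured via CellTiter-Glo, 30 min dark incubation, luminescence.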
DT40 TDP1 CPT: growth inhibition of DT40 Tdp1-/-;hTDP1 cells with camptothecin (screen for TDP1 inhibitors) | chicken DT40 Tdp1-/-;hTDP1 cells + 20 nM CPT, ATP luminescence, 48 h | Potency, µM (titrated, usually from 46.2 µM), for the others: at the highest dose activity change, negative = growth inhibition, most hits filed as inhibitors | 420,000 tested, 12% active | AID 686979; further: potency means the concentration at half of the fitted maximal effect; nearly all actives have a fitted effect of over 55% in size
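Cell growth measured by CellTiter-Glo luminescence after a minimum 48 h, 37 C compound exposure with 20 nM CPT in Tdp1-knockout DT40 cells stably expressing hTDP1, seeded 400/well; qHTS titration format.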
ELG1 DNA repair: inhibitors of ELG1-dependent DNA repair in HEK293T cells; HEK293T ELG1-luciferase reporter, luminescence, 16 h; DNA damage induced by 5-fluorouridine; Potency, µM (series often up to 46.1 µM), for inactives: at the highest dose activity change, negative = inhibition, most hits filed as inhibitors; 330,000 tested, 2.3% active; AID 504467; further: potency means the concentration at half of the fitted maximal effect; nearly all actives have a fitted effect of over 55% in size
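5-Fluorouridine DNA damage + compound/DMSO, 2,000 cells/well, 16 h, 37 °C/5% CO2. ONE-Glo, 30 min RT, luminescence. Readout = decrease in reporter signal.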
IL-1B inflam inh: blocks inflammasome-driven IL-1 beta release. THP-1 LPS/ATP IL-1B secretion, AlphaLISA, 16 h; hits give low values. activity change, % at 57.5 µM. 360,000 tested, 4.7% active; in the data active means activity change below about -50%; inconclusive means mostly about -30% to -49%
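Secreted IL-1B measured by AlphaLISA bead assay after 16 h compound exposure of THP-1 cells; compounds (final up to 57.5 uM) added 1 h before LPS (250 ng/mL) and ATP (1.25 mM) stimulation; lower signal means less secretion.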
HT1080NT lethal: kills 2HG-producing HT-1080-NT fibrosarcoma cells; Potency, µM (top dose mostly 46.1 µM), for inactives: at the top dose activity, negative = less viability, actives largely listed as cytotoxic; 360,000 tested, 1.6% active; HT-1080-NT fibrosarcoma viability, CellTiter-Glo ATP luminescence, 48 h; AID 686970;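 further: NT is the 2HG producing partner of a matched IDH1 knockdown line; potency means the concentration at half of the fitted maximal effect; 0% = DMSO-treated cells and -100% = media-only wells without cells; nearly all actives have a fitted effect of over 55% in size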
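Compounds were tested in concentration-response format on HT-1080-NT cells for 48 hours at 37 degrees C. Cell viability came from CellTiter-Glo luminescence; curves were classified by r2, response magnitude and activity.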
HT1080 IDH1KD tx: toxicity to HT-1080 IDH1 knockdown cells (counter line); HT-1080 IDH1 knockdown viability, ATP luminescence, 48 h; Potency, µM (top dose mostly 46.1 µM), inactives show at the top dose activity, negative = toxicity, hits mostly cytotoxic; 360,000 tested, 2% active; AID 686971;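 further: potency means the concentration at half of the fitted maximal effect; 0% = DMSO wells and -100% = cell-free medium wells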
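Knockdown cells (IDH1KD HT-1080) received compounds 2 h after plating at 750 cells/well and were kept 48 h at 37 °C in 5% FBS RPMI. A CellTiter-Glo luminescence read gave % activity for curve fitting.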
Starred values were filed as active, the others as inactive; ? = inconclusive; . = no result given. Only some compounds are listed: those with a hit (about 19% of all), similar ones and a draw of the others. Unless noted, the call rests on the fitted dose curve; in most records, active means well fitted curve in the direction sought with a large enough effect; inconclusive means small, poorly fitted or top-dose-only effect, or another doubt; inactive means no such curve, though single readings can be large; an effect the other way counts as inactive or inconclusive. Unless noted, on the % scale 0 is the no-effect control and ±100 the full control effect.

SMILES	DT40 TDP1 no CPT	DT40 TDP1 CPT	ELG1 DNA repair	IL-1B inflam inh	HT1080NT lethal	HT1080 IDH1KD tx
CCOC(=O)N1CCN(Cc2nc3cc(NC(=O)CC(C)C)ccc3n2CC)CC1	9.2µM*	14.6µM*	?	-16.7	-28.9%	?
COc1ccc(OC)c(CNC(=O)c2c(C)oc3ncn(CC(C)C)c(=O)c23)c1	16.4µM*	?	.	.	.	.
COc1cccc(N(C(=O)Cn2nnc(-c3ccc(Cl)cc3)n2)C(C(=O)NCC2CCCO2)c2ccc(C)cc2)c1 (stereo unspecified)	20.6µM*	16.4µM*	13.7%	-9.2	0.0%	4.6%
COc1ccc(CCNC(=O)c2nnn(CC(=O)Nc3ccccc3)c2N)cc1OC	-27.4%	-14.4%	4.4%	224.6	-16.9%	-2.5%
CS(=O)(=O)c1ccc(C(=O)NCCN2C(=O)S/C(=C\c3cccnc3)C2=O)cc1[N+](=O)[O-]	4.61µM*	3.66µM*	?	-98.0*	?	?
COc1ccc([C@@H]2CC=C(C(=O)O)CN2S(=O)(=O)c2ccc(Cl)cc2)cc1	-6.8%	3.3%	8.3%	17.3	-8.0%	0.9%
NC(N)=N/N=C(\N=Nc1ccccc1)c1cccc2cccnc12	20.6µM*	23.1µM*	.	-13.4	-0.2%	?
COc1cc(-c2cnc3c(NC(C)=O)cc(-c4cccc(C(=O)NCCO)c4)cn23)cc(OC)c1OC	10.3µM*	16.4µM*	.	83.4	-2.2%	6.5%
CC(=O)Nc1nc2cc3c(cc2s1)OCCO3	23.1µM*	?	?	?	2.1%	-2.1%
CC(C)(Oc1ccc(Cl)cc1)C(=O)OCC(=O)NCCc1ccccc1	5.2%	-27.8%	-4.3%	13.5	18.2%	1.2%
COc1ccc(C2CC(c3ccccc3)=NN2c2ccc(S(N)(=O)=O)cc2)cc1 (stereo unspecified)	?	-13.3%	-5.8%	?	?	?
Cc1ccc(OCC(=O)Nc2ccccc2C(=O)OCc2cc(=O)n3nc(C4CC4)sc3n2)cc1	10.3µM*	7.31µM*	.	.	.	.
Cc1ccnc(NC(=O)CSc2ccc3c(c2)OCCO3)c1	?	-15.8%	?	8.9	6.9%	0.4%
O=C(Nc1ccc(C(=O)O)cc1)/C(=C\c1ccc2c(c1)OCO2)NC(=O)c1ccccc1Cl	9.8%	10.4%	.	-19.7	-3.3%	3.3%
C[C@@H]1CN([C@H](C)CO)C(=O)CCCn2nncc2CO[C@H]1CN(C)S(=O)(=O)c1ccc(C#N)cc1	-5.3%	6.4%	.	-5.8	13.9%	4.4%
CCOc1ccc([C@@H]2CC=C(C(=O)O)CN2S(=O)(=O)c2ccc(C)cc2)cc1	-6.7%	-9.6%	21.1%	36.9	-16.4%	4.9%
CSCC[C@H](NC(=O)c1cccc([N+](=O)[O-])c1C)c1nc2ccccc2[nH]1	?	-26.4%	-0.5%	-0.1	-9.1%	0.9%
Cc1noc(NS(=O)(=O)c2ccc(NC(=O)c3nn(-c4ccccc4)ccc3=O)cc2)c1C	18.2%	-0.3%	21.9%	7.6	19.3%	13.5%
CNC(=O)COc1ccccc1C(=O)Nc1ccc2c(c1)oc1ccccc12	?	-28.7%	?	-69.3*	-22.1%	?
O=C(c1cc2ccccc2oc1=O)N1CCN(S(=O)(=O)c2ccccc2)CC1	-2.6%	10.9%	-10.8%	-2.0	5.0%	-0.2%
CCc1nc2ccc(C(=O)NCc3cccs3)cn2c1N(C)Cc1nccs1	20.6µM*	?	.	-53.8*	4.1%	-8.9%
CC(C)C[C@H](NC(=O)c1nc[nH]c1C(=O)N[C@@H](CCCCNC(=O)OC(C)(C)C)C(=O)OC(C)(C)C)C(=O)OC(C)(C)C	20.6µM*	20.6µM*	?	-24.2	?	?
COc1ccc(C(=O)NCCc2csc(-c3ccc(Cl)cc3)n2)cc1	18.4µM*	?	.	.	.	.
COC(=O)[C@]12CCCCC=C1N(Cc1ccccc1)C(=O)[C@H](CC(=O)NCC13CC4CC(CC(C4)C1)C3)C2	?	18.4µM*	.	-24.1	?	?
Cc1c(C(=O)NCCC2=CCCCC2)sc2ncnc(N3CCCCC3C)c12 (stereo unspecified)	-18.6%	?	?	-80.4*	-15.5%	-19.0%
SMILES	DT40 TDP1 no CPT	DT40 TDP1 CPT	ELG1 DNA repair	IL-1B inflam inh	HT1080NT lethal	HT1080 IDH1KD tx
CCOc1cccc(C(=O)Nc2cccc(-c3nnc(-c4ccc(C)cc4)o3)c2)c1	?	18.4µM*	-2.7%	0.0	-7.6%	-1.6%
Cn1c(N)c(C#N)c(-c2ccccc2)c(C#N)c1=O	-10.1%	-6.4%	.	-2.7	5.6%	19.4%
CC(C)N1CCC(N2CCN(Cc3cc4c(cc3Cl)OCO4)CC2CCO)CC1 (stereo unspecified)	-28.9%	1.0%	4.8%	0.0	-5.5%	-6.5%
C/C=C/c1ccc(OCCCCN2CC(C)CC(C)C2)c(OC)c1 (stereo unspecified)	?	?	5.3%	-70.1*	23.1µM*	20.6µM*
O=C(COc1ccccc1Cl)Nc1nnc(S(=O)(=O)N2CCCC2)s1	-13.5%	?	-4.7%	-20.1	0.1%	-1.2%
CC1CC(C)CN(C(=O)CNC(=O)c2sc3ccccc3c2Cl)C1 (stereo unspecified)	23.1µM*	?	-4.7%	-57.4*	-27.2%	-28.5%
COc1ccc(-c2noc(CSc3nnc(-c4ccncc4)n3-c3ccc(OC)cc3)n2)cc1	?	23.1µM*	.	.	.	.
Cc1nnc(N2CCCC(C(=O)NCc3cccc(F)c3)C2)c2nn(-c3ccccc3)c(C)c12 (stereo unspecified)	13µM*	?	?	?	-3.9%	-15.5%
Cc1nc2c(c(C)nn2-c2ccccc2)c(C)c1CCC(=O)Nc1ccc(CN2CCCC2)cc1	?	16.4µM*	-0.6%	-97.1*	14.6µM*	20.6µM*
CC1(C)O[C@@H]2[C@H](O1)[C@@H](CO)O[C@H]2n1cnc2c(=O)[nH]cnc21	-5.4%	29.1µM*	13.9%	-5.6	?	15.0%
COc1ccc(CN2C[C@@H](CO)O[C@@H](n3cnc4c(N5CCN(CCO)CC5)ncnc43)C2)cc1	-24.5%	?	.	0.0	2.9%	?
O=C(c1cc(C2CC2)nc2ccccc12)N1N=C(C(F)F)CC1(O)C(F)F (stereo unspecified)	?	?	2.9%	13.2	-0.5%	-0.7%
COc1ccccc1C(CNC(=O)c1ccc(NS(=O)(=O)c2ccc3c(c2)OCCO3)cc1)N(C)C (stereo unspecified)	-4.2%	-2.2%	-0.3%	-3.7	-7.7%	-7.9%
Cc1ccc(SCC(=O)NNC(=O)c2cncc(Br)c2)cc1	-3.7%	-7.1%	3.8%	19.2	-2.0%	11.1%
Cc1ccc2[nH]c(=O)c(CN(Cc3cccs3)Cc3nnnn3CC3CCCO3)cc2c1 (stereo unspecified)	17.8µM*	?	-20.6%	?	?	-4.5%
CCOC(=O)/C(=N\Nc1ccc(C(C)=O)cc1)c1csc(Nc2ccccc2)n1	10.3µM*	?	?	2.5	16.4µM*	16.4µM*
COC(/C=C/Nc1ccc(Cl)cc1)=C(C#N)C#N	-6.1%	10.5%	13.7%	13.0	20.8%	13.7%
CC1CC(O)CC(C)(C)C1 (stereo unspecified)	-2.7%	3.1%	.	.	.	.
